Screening results (PubChem)
Pol III holo inh: DNA polymerase III holoenzyme inhibition; reconstituted DNA polymerase III holoenzyme replication, biochemical; 71,000 tested, 0.25% active; Potency, µM (series often up to 57.1 µM), without a hit: top-dose activity change, negative = inhibition; AID 603; also: potency is read from the fitted curve at half-maximal effect; % is scaled to controls: 0 for no effect and ±100 for the full control effect
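Reconstituted *E. coli* holoenzyme (0.35 nM Pol III, 1 nM beta, 154 nM SSB, 2 nM primase) was preincubated with compound for 15 min at RT. Synthesis on 1.4 nM ssM13Gori ran 35 min, then was stopped with PicoGreen/EDTA and read as dsDNA fluorescence.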
p53ts 39C kill: cytotoxicity in p53ts cells at nonpermissive temperature; H1299-p53A138V viability at 39C, ATP luminescence, 24 h; Potency, µM (titrated, usually from 46.1 µM), inactives show top-dose activity change, negative = cell killing, usual class: cytotoxic; 130,000 tested, 1.5% active; AID 902; also: potency is read from the fitted curve at half-maximal effect; % is scaled to controls: 0 for no effect and ±100 for the full control effect; nearly all actives have a fitted effect of over 55% in size
p53ts 32C kill: kills p53ts cells at the permissive temperature; H1299-p53A138V at 32C, ATP luminescence viability, 24 h; Potency, µM (doses to about 46.1 µM), without a hit: top-dose activity change, negative = cytotoxicity, usual class: cytotoxic; 130,000 tested, 0.93% active; AID 924;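 also: potency is read from the fitted curve at half-maximal effect; 0% = DMSO and -100% = full killing by reference compound; nearly all actives have a fitted effect of over 55% in size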
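H1299-p53 A138V cells (temperature-sensitive p53) exposed 24 h to up to 46 uM compound at 32C, where p53 is wild-type in conformation. Viability read as ATP luminescence and normalised to DMSO and 100 uM tamoxifen. AC50 fitted with the Hill equation.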
Tau fil binding: binds recombinant human tau filaments; recombinant tau filaments, thioflavin S fluorescence, 15 h; filaments grown with octadecylsulfate alongside compound; 71,000 tested, 2% active; Potency, µM (doses to about 57.1 µM), for inactives: top-dose activity change, negative = inhibition;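 also: potency is read from the fitted curve at half-maximal effect; % is scaled to controls: 0 for no effect and ±100 for the full control effect; actives lower thioflavin S fluorescence by blocking filaments or displacing dye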
Target sequence (P10636 whole entry, looked up): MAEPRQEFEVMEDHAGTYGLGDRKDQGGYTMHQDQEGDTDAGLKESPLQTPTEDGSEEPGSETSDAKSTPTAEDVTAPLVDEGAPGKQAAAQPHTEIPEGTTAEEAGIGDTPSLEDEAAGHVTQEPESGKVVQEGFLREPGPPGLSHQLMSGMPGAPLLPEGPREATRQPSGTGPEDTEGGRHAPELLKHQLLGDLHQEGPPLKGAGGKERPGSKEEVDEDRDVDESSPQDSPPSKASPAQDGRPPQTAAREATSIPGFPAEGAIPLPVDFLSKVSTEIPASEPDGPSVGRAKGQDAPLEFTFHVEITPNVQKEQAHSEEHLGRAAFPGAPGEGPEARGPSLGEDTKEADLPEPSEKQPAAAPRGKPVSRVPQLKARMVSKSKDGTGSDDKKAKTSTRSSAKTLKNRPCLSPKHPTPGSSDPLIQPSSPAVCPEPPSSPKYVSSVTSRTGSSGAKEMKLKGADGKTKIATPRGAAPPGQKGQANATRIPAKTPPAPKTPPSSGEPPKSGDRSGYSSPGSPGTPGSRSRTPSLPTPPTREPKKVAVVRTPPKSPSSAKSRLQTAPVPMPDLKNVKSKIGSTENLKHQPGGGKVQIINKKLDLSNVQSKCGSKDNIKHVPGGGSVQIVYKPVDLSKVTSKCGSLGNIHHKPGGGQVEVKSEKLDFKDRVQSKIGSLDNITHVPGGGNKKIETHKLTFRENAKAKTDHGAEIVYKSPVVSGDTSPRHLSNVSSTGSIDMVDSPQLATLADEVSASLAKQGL
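Tau 2 uM in ThS buffer dispensed; compound added; 60 uM ODS added (finals 1 uM tau, 30 uM ODS); 15 h 37 C; fluor ex450/em510.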
ERK AVP inh: vasopressin-driven ERK pathway inhibition | HEK293-V1b, vasopressin-stimulated pERK AlphaScreen | Potency, µM (highest dose often 57.5 µM), for inactives: at the top dose activity, negative = inhibition, usual class: inhibitors | 72,000 tested, 0.99% active | AID 995; also: potency is read from the fitted curve at half-maximal effect; % is scaled to controls: 0 for no effect and ±100 for the full control effect; nearly all actives have a fitted effect of over 55% in size
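Phosphorylated ERK1/2 detected via AlphaScreen bead proximity in lysates of V1b-expressing HEK293 cells given 25 nM vasopressin for 5 min after 30 min compound exposure (37 °C). AC50 from Hill equation; basal DMSO 0%, vasopressin 100%.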
TsaE inh: displaces an ADP probe from E. coli YjeE (TsaE) | purified YjeE enzyme, qHTS inhibition assay | P0AF67 | Potency, µM | AID 605 | 71,000 tested, 0.05% active
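Purified YjeE (10 uM) with BODIPY Texas Red-labeled ADP probe (2 uM); compounds pin-transferred, 15 min at room temperature. Binding inhibition read as decreased fluorescence polarization; ADP titration as control.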
Numbers without * were called inactive; i = inactive; ? = inconclusive; . = no result shown; [ ] = dose if it differs, or a comment. Compounds with a hit are over-represented: about 3.2% of the library has one in this group of screens. Calls follow the shape of the dose curve; as a rule, active = well fitted curve in the direction sought with a large enough effect; inconclusive = small, poorly fitted or top-dose-only effect, or another doubt; inactive = no such curve, though single readings can be large; an effect the other way counts as inactive or inconclusive.

SMILES	Pol III holo inh	p53ts 39C kill	p53ts 32C kill	Tau fil binding	ERK AVP inh	TsaE inh
Cc1cc(C(=O)Nc2sc3c(c2C#N)CCC3)no1	-0.4%	12.6µM*	10µM*	-14.4%	0.4%	i
Cc1ccc(NC(=O)c2cc3ccccn3n2)cc1F	.	?	12.6µM*	.	.	.
COCCN1CCn2c(nc3cc(NC(=O)NC4CCCCC4)ccc32)C1	-6.0%	-16.9%	-25.8%	25.1µM*	-2.1%	i
c1ccc(-c2cc(-c3nc(-c4ccccn4)no3)c3ccccc3n2)cc1	-4.3%	-18.6%	-27.6%	?	?	i
Cc1nc2ccc(NC(=O)N3CCCCC3)cc2nc1C	.	-5.8%	0.1%	.	.	.
N#Cc1cccc(NC(=O)c2cc3c(s2)-c2ccc(Cl)cc2SC3)c1	.	10µM*	?	.	.	.
O=C(NCCN1CCCCC1)c1ccc(Cn2c(SCc3ccc(F)cc3)nc3cccnc32)cc1	.	7.94µM*	7.94µM*	.	.	.
COc1ccc(OC)c(NC(=O)C2CCCN(S(=O)(=O)c3c(C)noc3C)C2)c1 (stereo not given)	-0.2%	-12.1%	-0.2%	25.1µM*	14.7%	i
C=CCC1(O)C=CCC2C3C4C(OC(C)(C)C)C2C1C34 (stereo not given)	.	4.8%[9.22 µM]	-0.9%[9.22 µM]	.	4.9%[11.5 µM]	.
OCCN1CCN(c2nc(N3CCCCC3)nc(N3CCCCC3)n2)CC1	-13.0%[11.4 µM]	1.3%	-4.6%	3.98µM*	12.0%	i
N#Cc1cccc(-c2nc3cnc(Oc4cccc(Cl)c4)nc3n(C3CC3)c2=O)c1	-3.3%	-17.3%	-2.1%	10µM*	?	i
COC(=O)c1[nH]c2ccc(Cl)cc2c1NC(=O)CN1CCc2cc(OC)c(OC)cc2C1	-0.8%	-8.0%	-7.2%	85.4%	-0.6%	i
NC(=O)c1ncn([C@@H]2O[C@@H](CO)[C@@H](O)[C@H]2O)n1	-5.1%	.	.	-5.5%	.	i
COc1ccccc1-c1nc(NCc2ccccc2)c2ccccc2n1	-11.8%	-3.4%	-22.8%	3.98µM*	?	i
Cn1c(=O)n(CCc2ccccc2)c(=O)c2c1nc1n2CCCN1CCc1ccccc1	1.4%	?	?	-23.6%	12.6µM*	i
O=C(Cn1cc(SCc2cccc(F)c2)c2ccccc21)N1CCCC1	.	-17.1%	-0.6%	.	.	.
Cc1ccc2nc(NC(=O)c3cccs3)sc2c1	1.3%	7.94µM*	?	138.6%	-1.1%	i
Cc1ccc(S(=O)(=O)c2c(N)n(/N=C/c3ccco3)c3nc4ccccc4nc23)cc1C	-2.5%	-5.6%	6.8%	15.8µM*	-0.9%	i
COc1cc(S(=O)(=O)n2c(C)nc3ccccc32)ccc1F	-4.0%	7.5%	-6.5%	1.8%	-2.0%	i
COc1ccccc1CNc1nc(-c2ccccc2OC)nc2ccccc12	-4.0%	4.0%	4.3%	3.98µM*	-8.8%	i
Cc1ccc2nc(-c3cc(NC(=O)COc4ccc(C)c(C)c4)ccc3Cl)oc2c1	.	12.6µM*	?	.	.	.
CO[C@H]1COC(=O)[C@@H](CCSC)NC(=O)C/C=C\[C@@H](C)[C@H](OC)COC(=O)[C@@H](OCc2ccccc2)/C=C\[C@@H]1C	.	-9.9%[9.22 µM]	-3.6%[9.22 µM]	.	-9.6%[11.5 µM]	.
CCn1nnc(NC(=O)c2cccnc2)n1	6.8%	7.1%	-13.0%	13.9%	-5.6%	i
Cc1ccc(NC(=O)Cn2c(=O)n(-c3ccc(C)cc3)c(=O)c3ccc(C(=O)NCc4ccccc4Cl)cc32)cc1	.	1.26µM*	6.31µM*	.	.	.
CN1CCN(c2ncc3nc(-c4cc(F)cc(F)c4)c(=O)n(Cc4cccs4)c3n2)CC1	-12.7%	-10.0%	-13.5%	3.16µM*	5.9%	i
SMILES	Pol III holo inh	p53ts 39C kill	p53ts 32C kill	Tau fil binding	ERK AVP inh	TsaE inh
CC(C)Cc1cc(C(=O)Nc2sc3c(c2C#N)CCCC3)no1	0.5%	-9.6%	-4.4%	15.3%	-1.1%	i
CCOc1ccc(-c2nc(C#N)c(N3CCN(Cc4ccccc4)CC3)o2)cc1	-3.7%	3.3%	2.7%	109.0%	15.8µM*	i
Cc1cccc(-c2nc(CN3CCCC(C(=O)N4CCN(c5cc(Cl)ccc5C)CC4)C3)c(C)o2)c1 (stereo not given)	.	?	-25.2%	.	.	.
CCOC(=O)c1c(C)c2c(n1C)CCC/C2=N\O	-2.4%	0.5%	-4.9%	67.7%	3.16µM*	i
COc1ccc2[nH]c(=O)c(CN(CC3CCCO3)C(=O)Nc3ccc(F)cc3)cc2c1 (stereo not given)	5.9%	?	?	4.5%	12.6µM*	i
CCOC(=O)c1cccc(NC(=O)c2cc3sccc3n2C)c1	3.2%	-4.4%	-25.6%	15.0%	19.7%	i
N#Cc1cc2c(nc1SCc1nc3ccccc3[nH]1)CCC2	-7.0%	5.01µM*	3.98µM*	31.6µM*	?	i
Cc1ccc(Cn2c(C(=O)Nc3cccc(Cl)c3)cc3sccc32)cc1	.	-10.7%	-9.4%	.	.	.
Cc1ccc(C)c(NC(=O)CSc2nnc(-c3cc4occc4n3C)n2-c2ccccc2C)c1	.	.	1.1%	.	.	.
Cc1ccc(/C=C/c2nc3ccccc3n2S(=O)(=O)c2ccc(Br)cc2)cc1	.	6.31µM*	5.01µM*	.	.	.
Cn1c(C(=O)Nc2ccc3c(c2)OCCO3)cc2sccc21	1.1%	12.6µM*	12.6µM*	?	-25.0%	i
Cc1cc(=O)n2[nH]c(-c3ccccc3)cc2n1	-3.2%	-22.3%	-20.7%	2.4%	-17.4%	i
CC(=O)c1nn(-c2ccc(OC(F)(F)F)cc2)nc1Nc1ccc(C)cc1	.	-19.4%	-2.3%	.	.	.
Cc1ccc(CSc2nnc(-c3cccs3)n2C)cc1	-5.2%	-0.7%	-5.8%	14.6%	-0.3%	i
Cc1nc(-c2ccc(S(=O)(=O)Nc3ccc(C#N)cc3)cc2)co1	.	-28.6%	10.8%	.	.	.
O=C(Cn1c(=O)n(Cc2ccc(F)cc2)c(=O)c2sc3ccccc3c21)NCc1ccccc1	.	-14.4%	0.1%	.	.	.
Cc1nnc(C)n1/N=C/c1ccc2c(c1)OCCO2	-4.4%	-5.5%	9.2%	-10.1%	-6.2%	i
Cc1oc(/N=C/c2cccc3ccccc23)c(C#N)c1C	-3.6%[11.4 µM]	-7.5%	-9.4%	0.794µM*	?	i
Cc1cc(C)nc(NS(=O)(=O)c2ccc(NC(=O)COc3ccc(C(C)(C)C)cc3)cc2)n1	.	-23.7%	-9.5%	.	.	.
c1coc(-c2nc3ccccc3nc2-c2ccco2)c1	25.1µM*	-23.9%	-10.4%	12.6µM*	-6.3%	i
CCN(CC)c1ccc(NC(=O)c2sc3ccccc3c2Cl)cc1	.	-18.9%	-0.3%	.	.	.
Cc1ccc(CNC(=O)C(=O)Nc2c3c(nn2-c2ccc(F)cc2)CSC3)cc1	.	-32.2%	-7.1%	.	.	.
